Compound activity (PubChem BioAssay)
Pf growth 48h = P. falciparum growth inhibition at 48 hours (one generation). AID 504832. Potency, µM (highest dose often 28.7 µM), for the others: at the highest dose activity change, negative = inhibition, actives largely listed as inhibitors. actives 5.9% (n = 310,000). P. falciparum luciferase growth in erythrocytes, 48 h; further: potency means the concentration at half of the fitted maximal effect; on the % scale 0 is the no-effect control and ±100 the full control effect
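Luciferase-expressing parasites in RBCs, 2% Hct / 0.1% parasitemia final; RPMI 1640 + 0.5% Albumax; 37 C, 5% CO2, one generation; luminescence read-out, lower signal = inhibition.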
Pf growth 96h = P. falciparum growth inhibition at 96 hours | AID 504834 | P. falciparum luciferase reporter growth, 96 h | actives 6.9% (n = 320,000) | Potency, µM (titrated, usually from 28.7 µM), inactives show top-dose activity change, negative = inhibition, hits mostly inhibitors; further: potency means the concentration at half of the fitted maximal effect; on the % scale 0 is the no-effect control and ±100 the full control effect
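Luminescence readout: decreased luciferase signal marks inhibited growth of reporter-expressing P. falciparum in infected red cells (2% hematocrit, 0.05% parasitemia final), exposed to compound two generations (96 h, 37 C, 5% CO2).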
Cycloheximide cs = affects cycloheximide protein synthesis inhibition readout, counter-screen | cell reporter, cycloheximide protein synthesis inhibition counterscreen | max response, % | actives 12% (n = 300,000); in the data active means max response mostly above about 13%, no sharp cut-off; inactive means mostly below about 14%; further: read at 38.3 µM for the half of the compounds with a filed dose; 0% is about no effect
Shiga inhibitor = Shiga toxin inhibition | AID 2315 | inhibition, % at 38.7 µM | actives 9.2% (n = 290,000) | Vero cells, Shiga toxin protein synthesis inhibition reporter; in the data active means inhibition mostly above about 28%, no sharp cut-off; inactive means mostly below about 43%; further: 0% is about no effect
Numbers without * were called inactive; i = inactive; u = inconclusive; x = no result given. A selection: hits, their analogues and other compounds. The true share with any hit is near 21%. Unless noted, the call rests on the fitted dose curve; in most records, active means well fitted inhibition curve with a large enough effect; inconclusive means small, poorly fitted or top-dose-only effect, or another doubt; inactive means no such curve, though single readings can be large or run the other way.

SMILES	Pf growth 48h	Pf growth 96h	Cycloheximide cs	Shiga inhibitor
CCOc1cccc(C(=O)Nc2nnc(-c3ccco3)s2)c1	u	2%	31*	92*
COc1cc2nc(CN3CCN(S(=O)(=O)c4c(F)cccc4F)CC3)[nH]c(=O)c2cc1OC	10µM*	u	x	x
O=C(NS(=O)(=O)Nc1ccc(Br)cn1)c1c[nH]c2ccccc12	30%	18%	-3	-6
Cn1cc(CNCc2cn(C)nc2-c2ccc(C3CCCCC3)cc2)cn1	u	-7%	-3	18
COc1cc(NC(=O)c2ccc3c(c2)OCO3)ccc1NC(=O)C(C)C	24%	-16%	18	38
COc1cc2c(cc1OC)C(COc1ccc(F)cc1)N(C(=O)c1ccco1)CC2 (stereo unspecified)	12µM*	u	13	17
C[C@H](NC(=O)c1ccccc1Cl)C(=O)OC(C(=O)Nc1cc(C(F)(F)F)ccc1Cl)c1ccccc1 (stereo partly specified)	x	8.3µM*	19	5
COC(=O)[C@@]1(Cc2ccc(OC)cc2)[C@H]2c3cc(C(=O)N(C)C)[nH]c3C[C@H]2CN1C(=O)c1ccccc1	4.7µM*	u	-3	-17
CCc1ccc2oc(=O)cc(CN(C)Cc3ccccc3)c2c1	8.3µM*	x	-1	-14
COC(=O)c1cccc(NC(=O)c2ccc(OC)c(Cl)c2)c1	48%	72%	17	65
O=C(CNC(=O)c1cc(Cl)cc([N+](=O)[O-])c1)OCC(=O)N1CCCCC1	25%	-1%	x	x
COc1ccccc1N/C(N)=N/c1nc(CSc2nc3ccccc3s2)cc(=O)[nH]1	14%	u	12	48*
CCc1ccc(NC(=O)CN(CC(=O)Nc2ccc(CC)cc2)CC(C)O)cc1 (stereo unspecified)	u	0%	-5	-8
COc1ccc(F)c(CN(C)CC2CCCN(CCc3ccc(F)cc3)C2)c1 (stereo unspecified)	u	u	-2	-7
Cc1onc(-c2c(Cl)cccc2Cl)c1NC(=O)NC1CCSC1 (stereo unspecified)	-2%	11%	-4	-1
CCc1nnc(NC(=O)c2nc(S(=O)(=O)Cc3ccccc3)ncc2Cl)s1	4%	0%	75*	114*
CN(C)S(=O)(=O)c1ccc(C(=O)Nc2cccnc2)cc1	9%	x	0	-14
COc1ccccc1NC(=O)COC(=O)CCc1ccc(S(=O)(=O)N2CCOCC2)cc1	u	-9%	x	x
CN(C)CCCNC(=S)NCC(c1ccc(Cl)cc1Cl)c1c[nH]c2ccccc12 (stereo unspecified)	u	2.1µM*	-3	-13
COc1ccc(CCNC(=O)Cn2c(=O)n(Cc3ccco3)c(=O)c3ccc(Cl)cc32)cc1OC	u	26%	11	-13
CCN(CC)S(=O)(=O)c1ccc2c(c1)nc(CCC(=O)Nc1ccc3c(c1)OCO3)n2CC	u	6.6µM*	8	15
COc1cccc(OCc2cc(C(=O)N(C)Cc3nc(C)cs3)no2)c1	9%	6.6µM*	56*	108*
COc1ccc(NC(=O)c2cnc3sccn3c2=O)cc1	107%	45%	27*	43*
COc1ccc(C)cc1-n1nc2ccccc2n1	22%	u	26*	54
O=C(Nc1ccc(-c2nc3ccccc3[nH]2)cc1)c1ccc(N2C(=O)CCC2=O)cc1	-12%	-22%	-4	-7
SMILES	Pf growth 48h	Pf growth 96h	Cycloheximide cs	Shiga inhibitor
O=C(NC1CCCCC1)C(c1ccc2ncccc2c1)N(Cc1ccc(F)cc1)C(=O)c1cccs1 (stereo unspecified)	8.3µM*	10µM*	11	-12
CCOc1ccc(S(=O)(=O)N2CCN(Cc3ccc4c(c3)OCO4)CC2)cc1C	33%	12%	7	2
CCOc1ccccc1Nc1ncccc1C(=O)O	x	1%	-1	15
CC(=O)c1ccc(OCc2cc(C(=O)N(C)C3CCOC3)no2)cc1 (stereo unspecified)	5%	12µM*	3	-8
CCn1c(SCC(=O)Nc2ccc3c(c2)oc2ccccc23)nnc1-c1ccc(N)cc1	x	u	35*	39
O=C(NCCc1ccc(F)cc1)c1ccc(Cl)c(S(=O)(=O)N2CCOCC2)c1	9.3µM*	12µM*	x	x
Cc1ccc(S(=O)(=O)NC(Cc2ccccc2)C(=O)O)cc1C (stereo unspecified)	-1%	-8%	-3	-4
O=C(NCc1ccc(Cl)cc1)c1ccc2ccccc2n1	16%	27%	20*	63
CC1C/C(=C/c2cccs2)C(=O)/C(=C/c2cccs2)C1 (stereo unspecified)	-1%	41%	3	9
CC(=O)Nc1c(C(=O)c2ccccc2)oc2ccccc12	-19%	u	-5	-11
O=C1CCCN1S(=O)(=O)c1ccc(F)cc1	0%	-7%	12	17
CCN(CC)CCNC(=O)CCN1N=C(c2ccccc2)CCC1=O	23%	u	9	27
CN(C)C(=O)c1cc(C(=O)c2ccc(F)cc2F)c[nH]1	43%	88%	16*	102*
CCN1C(=S)SC(=O)C1=C1C=C(C)N(Cc2ccco2)C(C)=C1	-7%	-24%	55*	96*
CC(C)CC(=O)Nc1nnc(S(=O)(=O)Nc2ccccc2)s1	-3%	43%	-2	-1
COC(=O)CSc1nc(C2CC2)cc(C(F)(F)F)c1C#N	1%	x	-2	-15
Cc1c(C(=O)N2CCCCC2)c(S(=O)(=O)NCCc2ccc(S(N)(=O)=O)cc2)c(C)n1C	0%	u	1	-6
CS(=O)(=O)Oc1ccc2c(c1)O/C(=C\C=C\c1ccccc1)C2=O	u	u	15*	36*
O=S(=O)(c1ccccc1)N1CCN(c2nc(-c3cccnc3)nc3ccccc23)CC1	u	8.3µM*	x	x
Cc1ccc(NC(=O)c2cc(C)n(-c3cccc(C)c3)c2C)cc1	15%	-87%	76*	72*
CCN(C(=O)CSc1nnnn1-c1ccccc1)C1CCS(=O)(=O)C1 (stereo unspecified)	23%	25%	-1	2
CC(=O)Nc1ccc(C(=O)NCC2CCCCC2)cc1	12%	46%	20*	16
N#C/C(=C\c1cccnc1)c1ccc([N+](=O)[O-])cc1	2%	2.6µM*	5	15
COC(=O)N/N=C\c1cccc(OC(=O)c2cccs2)c1	24%	7%	10	19
O=C(NCCc1ccccc1Cl)c1ccc2nc3ccccc3c(=O)n2c1	-28%	u	2	2
SMILES	Pf growth 48h	Pf growth 96h	Cycloheximide cs	Shiga inhibitor
S=C(NCc1cccnc1)Nc1ccc2c(c1)OCO2	42%	0%	27*	41
Cc1sc2nc(CSC(C)C(=O)NC3(C#N)CCCCC3)[nH]c(=O)c2c1C (stereo unspecified)	0%	0%	x	x
O=C(CCC(=O)c1ccccc1)NCc1ccccc1	u	37%	-1	17
Cc1cc(N)n2nc(C)c(-c3ccc(Cl)cc3)c2n1	u	-10%	8	6
CCOc1ccc(S(=O)(=O)NCCCl)cc1	5%	27%	9	0
COc1ccc(/C=C/c2ccncc2)cc1OC	52%	u	28*	57*
COc1ccc(-c2c(C#Cc3ccsc3)c3cc(-c4cccc5[nH]ccc45)ccc3n2C)cc1	1.3µM*	2.3µM*	x	x
CN1CCN(C(=O)/C(=C\c2cccnc2)NC(=O)c2cccc(Br)c2)CC1	-11%	-23%	1	20
